Data taken from PubChem BioAssay (NCATS).
Several values for one entry are separate records, joined by “and”; a condition that tells them apart may be missing. Identical values can stand only once. Results filed as inconclusive are left out. A call without a number means that no potency is given here. Activity calls are given as the source filed them. Unless noted, calls follow the shape of the dose curve; as a rule, active = well fitted curve in the direction sought with a large enough effect; inconclusive = small, poorly fitted or top-dose-only effect, or another doubt; inactive = no such curve, though single readings can be large; an effect the other way counts as inactive or inconclusive.

Key:
[1] = qHTS for small molecule inhibitors of Yes1 kinase: Counter Assay (AID 686950); conditions: series mostly up to 76.9 µM;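 also: no kinase present so only ADP-Glo detection of a fixed ADP amount is tested; luminescence from ADP-Glo reporting ADP in a fixed ATP and ADP mixture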
Outline: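 Enzyme-free detection counter-screen: compounds preincubated 20 min in buffer, then 0.08 mM ATP plus 0.02 mM ADP added for 60 min at room temperature; ADP-Glo luminescence. Buffer 50 mM Tris pH 7.5, 10 mM MgCl2, 150 mM NaCl; normalized to ATP+ADP and ATP-only controls.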

[2] = biological target: Tyrosine-protein kinase Yes (Homo sapiens) (UniProt P07947); assay: qHTS for small molecule inhibitors of Yes1 kinase: Primary Screen (AID 686947); conditions: Yes1 kinase biochemical qHTS inhibition; series mostly up to 76.9 µM; also: nearly all actives have a fitted effect of over 60% in size; also: potency is read from the fitted curve at half-maximal effect
Tyrosine-protein kinase Yes (Homo sapiens), sequence (P07947 whole entry, looked up): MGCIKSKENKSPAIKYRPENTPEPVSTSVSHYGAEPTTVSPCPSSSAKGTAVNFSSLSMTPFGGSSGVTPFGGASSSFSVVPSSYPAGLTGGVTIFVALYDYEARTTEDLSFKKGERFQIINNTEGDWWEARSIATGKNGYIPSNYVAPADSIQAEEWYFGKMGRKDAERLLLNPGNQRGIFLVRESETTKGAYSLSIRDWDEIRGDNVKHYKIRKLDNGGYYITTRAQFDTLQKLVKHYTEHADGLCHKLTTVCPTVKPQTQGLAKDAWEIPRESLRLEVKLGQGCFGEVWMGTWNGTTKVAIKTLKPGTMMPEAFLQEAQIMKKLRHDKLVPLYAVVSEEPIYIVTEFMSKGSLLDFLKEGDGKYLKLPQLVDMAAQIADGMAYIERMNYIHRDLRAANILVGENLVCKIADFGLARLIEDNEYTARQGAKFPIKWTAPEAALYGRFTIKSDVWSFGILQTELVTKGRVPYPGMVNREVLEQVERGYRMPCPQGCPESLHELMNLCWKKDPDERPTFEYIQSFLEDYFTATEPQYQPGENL
Outline: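 ADP-Glo luminescence readout; final 4 nM Yes1, 0.1 mM ATP, 0.3 mg/mL poly(E4Y), Tris pH 7.5, MgCl2, DTT, Brij-35. 20 min compound preincubation, 60 min reaction at RT. Normalized to DMSO wells with and without enzyme.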

[3] = qHTS profiling for inhibitors of Plasmodium falciparum (3D7) proliferation (AID 743322);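 also: infected erythrocytes exposed to compound for 72 h before lysis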; conditions: P. falciparum 3D7 proliferation; at 28.7 µM (top of the series)
Outline: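 Erythrocytes infected with P. falciparum (0.3% parasitemia, 2.5% hematocrit) incubated with compounds 72 h at 37 C, 5% CO2. Lysis with saponin/Triton buffer containing SYBR Green I, overnight at room temperature in the dark; DNA fluorescence (485/535 nm) normalised to 0.29 uM artemisinin and DMSO.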

[4] = qHTS profiling for inhibitors of Plasmodium falciparum (DD2) proliferation (AID 743323; call rule not given here); conditions: lower = more inhibition; at 28.7 µM (top of the series)
Outline: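 SYBR Green fluorescence (ex 485, em 535 nm) of lysed cultures gives parasite DNA content; wells normalized to artemisinin (0.29 uM) and DMSO controls. Infected red cells: 0.3% parasitemia, 2.5% hematocrit, 72 h, 37 C.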

[5] = qHTS profiling for inhibitors of Plasmodium falciparum (HB3) proliferation (AID 743324); conditions: Plasmodium falciparum HB3 blood-stage proliferation; at 28.7 µM (top of the series)
Outline: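 P. falciparum HB3 grown in erythrocytes (0.3% parasitemia, 2.5% hematocrit final) with compound for 72 h at 37 C, 5% CO2. Parasite DNA detected by SYBR Green after saponin/triton lysis overnight; normalized to 0.29 uM artemisinin and DMSO.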

[6] = qHTS Assay for Identifying Gametocytocidal Compounds (AID 743244);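 also: actives lower the fluorescent signal which means gametocytes are killed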; conditions: P. falciparum 3D7 stage III-V gametocytes, alamarBlue, 72 h; stronger effect = lower value
Outline: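 3D7 gametocytes, stages III–V, 20,000/well; cpd 72 h, 37 °C/5% CO2; + alamarBlue 24 h; fluor. Ex 525/Em 598.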

Question: Which outcome [1] does the source give for Cc1cc(O)cc(C)c1C=Cc1cncc(C(N)=O)c1 here?
Answer: inactive

Question: What does the source list for COc1cc(Nc2nccc(-c3cnn4ncccc34)n2)cc(OC)c1?
Answer: Potency [2]: 0.519 µM (active); outcome [1]: inactive

Question: With CS(=O)(=O)CCNCc1coc(-c2ccc3ncnc(Nc4ccc(OCc5ccccc5)cc4)c3c2)c1 as the compound, how does the Potency [2] read?
Answer: 1.84 µM (active)

Question: What about the outcome [1] of the same compound?
Answer: inactive

Question: With CCn1c(-c2nonc2N)nc2cncc(C(=O)N3CCC(N)C3)c21 (stereo not given) as the compound, how does the outcome [1] read?
Answer: inactive

Question: With Nc1nccc(C#Cc2cncnc2Nc2ccc(OCc3cccc(F)c3)c(Cl)c2)n1 as the compound, how does the Potency [2] read?
Answer: inactive

Question: And the outcome [1]?
Answer: inactive

Question: Which outcome [1] does the source give for c1ccc(Nc2ncc(-c3ccccc3)o2)cc1 here?
Answer: inactive

Question: Which Potency [2] does the source give for Fc1cccc(COc2ccc(Nc3ncnc4sc(-c5ccco5)cc34)cc2Cl)c1 here?
Answer: inactive

Question: And the outcome [1]?
Answer: inactive

Question: For COc1ccccc1Oc1nccc(-c2c(-c3ccc(F)cc3)ncn2C2CCNCC2)n1, which outcome [1] is on record?
Answer: inactive

Question: For Nc1ccc(C#Cc2cncnc2Nc2ccc(OCc3cccc(F)c3)c(Cl)c2)cc1, which Potency [2] is on record?
Answer: inactive

Question: And the outcome [1]?
Answer: inactive

Question: Which Potency [2] does the source give for COc1cc2ncn(-c3cc(OC(C)c4ccccc4Cl)c(C(N)=O)s3)c2cc1OC (stereo not given) here?
Answer: 2.92 µM (active) and 733 nM (active)

Question: What about the outcome [1] of the same compound?
Answer: inactive

Question: With Oc1[nH]c2ccccc2c1C=Nc1ccc(-n2cncn2)cc1 as the compound, how does the Potency [2] read?
Answer: 9.23 µM (active)

Question: What about the outcome [1] of the same compound?
Answer: inactive

Question: Which Potency [2] does the source give for CCS(=O)(=O)c1ccc(OC)c(Nc2ncc(-c3cccc(F)c3)o2)c1 here?
Answer: 0.146 µM (active)

Question: And the outcome [1]?
Answer: inactive

Question: With Fc1ccc(-c2ncn(C3CCNCC3)c2-c2ccnc(Oc3ccc(Cl)cc3)n2)cc1 as the compound, how does the outcome [1] read?
Answer: inactive

Question: With CS(=O)(=O)CCNCc1ccc(-c2ccc3ncnc(Nc4ccc(OCc5cccc(F)c5)c(C(F)(F)F)c4)c3c2)o1 as the compound, how does the outcome [1] read?
Answer: inactive

Question: Which Potency [2] does the source give for COc1cc2ncn(-c3cc(OCc4cccs4)c(C(N)=O)s3)c2cc1OC here?
Answer: 1.84 µM (active)

Question: And the outcome [1]?
Answer: inactive

Question: Which results are given for COc1cc2c(cc1Nc1nc(N3CCc4ccccc43)c3cc[nH]c3n1)N(C(=O)CN(C)C)CC2?
Answer: Potency [2]: inactive; outcome [1]: inactive

Question: Which results are given for CCN(CC)S(=O)(=O)c1ccc(OC)c(Nc2ncc(-c3ccccc3)o2)c1?
Answer: Potency [2]: 0.654 µM (active); outcome [1]: inactive

Question: With COc1ccc(-c2nn3ncccc3c2-c2ccnc(Nc3ccc4c(c3)OCCO4)n2)cc1 as the compound, how does the Potency [2] read?
Answer: 0.0292 µM (active)

Question: And the outcome [1]?
Answer: inactive

Question: Which results are given for COc1ccc2cc(-c3c(-c4ccncc4)nc(-c4ccc(S(C)(=O)=O)cc4C)n3C)ccc2c1?
Answer: Potency [2]: 1.84 µM (active); outcome [1]: inactive

Question: Which Potency [2] does the source give for CCS(=O)(=O)c1ccc(OC)c(Nc2ncc(-c3cccc(C(C)=O)c3)o2)c1 here?
Answer: 0.292 µM (active)

Question: And the outcome [1]?
Answer: inactive

Question: Which results are given for CCc1ccc(Oc2nccc(-c3c(-c4ccc(F)cc4)ncn3C3CCNCC3)n2)cc1?
Answer: Potency [2]: inactive; outcome [1]: inactive

Question: With COc1cc2ncn(-c3cc(OCCc4ccccc4)c(C(N)=O)s3)c2cc1OC as the compound, how does the Potency [2] read?
Answer: inactive

Question: What about the outcome [1] of the same compound?
Answer: inactive

Question: With c1ccc(Oc2ccc(Nc3ncc(-c4ccccc4)o3)cc2)cc1 as the compound, how does the Potency [2] read?
Answer: inactive

Question: And the outcome [1]?
Answer: inactive

Question: For CCCN1CCC=C(c2ccc(Nc3nc(Nc4ccccc4C(N)=O)c4cc[nH]c4n3)c(C)c2)C1, which outcome [1] is on record?
Answer: inactive

Question: Which Potency [2] does the source give for COc1cc2ncn(-c3cc(OCc4ccccc4C(F)(F)F)c(C(=O)N(C)C)s3)c2cc1OC here?
Answer: 7.33 µM (active)

Question: What about the outcome [1] of the same compound?
Answer: inactive

Question: With COc1ccc(CNC(=O)c2ccc(-c3cc(-c4nnc(C)o4)ccc3C)cc2)cc1 as the compound, how does the outcome [1] read?
Answer: inactive

Question: Which outcome [1] does the source give for COc1cc2c(cc1Nc1nc(Nc3ccsc3C(N)=O)c3cc[nH]c3n1)N(C(=O)CN(C)C)CCC2(C)C here?
Answer: inactive

Question: For O=C1NC(=O)C(N2CCc3ccccc32)=C1c1ccc(Cl)cc1, which outcome [1] is on record?
Answer: inactive

Question: For Cc1ccc(C(=O)NC2CCC2)cc1-c1ccc(C(=O)NCC2CC2)cc1, which outcome [1] is on record?
Answer: inactive

Question: Which Potency [2] does the source give for Nc1nc(-c2cccc(Cl)c2)c(-c2ccc3ncccc3n2)s1 here?
Answer: 1.16 µM (active)

Question: What about the outcome [1] of the same compound?
Answer: inactive

Question: What does the source list for CNC(=O)c1sc(-n2cnc3cc(OC)c(OC)cc32)cc1OCc1ccccc1C(F)(F)F?
Answer: Potency [2]: 18.4 µM (active); outcome [1]: inactive

Question: With NS(=O)(=O)c1ccc(N=Nc2c(=O)[nH]c3ccc4[nH]cccc4c23)cc1 as the compound, how does the outcome [1] read?
Answer: inactive

Question: With CC1=C(C(=O)Nc2ccc3[nH]ncc3c2)C(c2ccc(F)cc2)N=C(c2ccc(C(F)(F)F)nc2)N1 (stereo not given) as the compound, how does the outcome [1] read?
Answer: inactive

Question: For COC(=O)Nc1nc2ccc(Oc3ccc(NC(=O)Nc4cccc(Br)c4)cc3)cc2[nH]1, which Potency [2] is on record?
Answer: inactive

Question: And the outcome [1]?
Answer: inactive

Question: Which outcome [1] does the source give for CN(C)CCOc1ccc(-c2cc(-c3ccc4c(c3)CCC4=NO)c(-c3ccncc3)o2)cc1 here?
Answer: inactive

Question: Which results are given for O=C([C@H](Cc1ccc(O[S+](=O)([O-])c2cccnc2)cc1)N[S+](=O)([O-])c1ccccn1)N1CCN(c2ccccc2)CC1?
Answer: remaining parasite growth % (stronger effect = lower value) [3]: 6.76%; activity, percent of control [4]: 12.3%; remaining proliferation (% of control), lower = more inhibition [5]: 2.47%

Question: Which max response [6] does the source give for NC[C@@H]1O[C@H](O[C@H]2[C@@H](O)[C@H](O[C@@H]3[C@@H](O)[C@H](N)C[C@H](N)[C@H]3O[C@H]3O[C@H](CN)[C@@H](O)[C@H](O)[C@H]3N)O[C@@H]2CO)[C@H](N)[C@@H](O)[C@@H]1O here?
Answer: -12% (inactive)
